The source made the active and inactive calls.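 The calls were made as follows: active = a thermal shift above zero, meaning the compound raised the protein's melting temperature; inactive = the rest.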
The molecules below were run against Luciferin 4-monooxygenase (Photinus pyralis) (UniProt P08659) (assay: Thermal Shift Assay for Inhibitors of FLuc (Firefly Luciferase, Photinus pyralis) in Absence of ATP). Details: purified FLuc, SYPRO Orange thermal shift, no ATP; at 200 µM; hits give high values.
Text: Firefly (Photinus pyralis) luciferase (FLuc) is widely used as a reporter in biological assays. […] In order to determine if FLuc thermal stabilization parallels inhibitor potency, a fluorescence-based thermal denaturation assay was developed in this present study. An environmentally sensitive fluorescence dye, SYPRO Orange (Invitrogen, presently Life Technologies) was utilized to monitor the fluorescence change as a function of temperature. The dye preferentially binds to the hydrophobic regions of the protein, and its high signal-to-noise ratio, large Stokes shift and high excitation wavelength make it ideal for thermal shift application. In this assay, the melting temperature (Tm) (the inflection point of the protein melt transition) was assessed for each sample tested. Differences in the Tm between controls and compound-containing samples were determined (the thermal shift or delta Tm), and compounds were ranked by the degree of their thermal shift at the top concentration (200 uM). […] FLuc catalyzes light production in bioluminescent organisms. The reaction requires luciferin, ATP and O2 as substrate, and it includes the formation of a luciferyl-AMP intermediate and the subsequent production of light, AMP, oxyluciferin and CO2. In this study, PTC124 and analogues were evaluated for their potential to stabilize FLuc in the absence and presence of ATP. This particular BioAssay is in the absence of ATP. See related BioAssay "Thermal Shift Assay for Inhibitors of FLuc (Firefly Luciferase, Photinus pyralis) in the Presence of ATP" See [6] for more details on this assay and related studies. Welch, et al. PTC124 targets genetic disorders caused by nonsense mutations. Nature 447 (2007) 87-91. D.S. Auld, N. Thorne, W.F. Maguire, and J. Inglese, Mechanism of PTC124 activity in cell-based luciferase assays of nonsense codon suppression. […]
Assay Protocol: 1.8 uM FLuc was tested in Tris-acetate buffer (pH 7.6) or phosphate buffer saline (pH 7.4). […] Fluorescence intensity changes (Ex 490/Em 575 nm) were monitored with a charge-coupled device (CCD) camera. […]

Sequence of Luciferin 4-monooxygenase (Photinus pyralis) (P08659 whole entry, looked up): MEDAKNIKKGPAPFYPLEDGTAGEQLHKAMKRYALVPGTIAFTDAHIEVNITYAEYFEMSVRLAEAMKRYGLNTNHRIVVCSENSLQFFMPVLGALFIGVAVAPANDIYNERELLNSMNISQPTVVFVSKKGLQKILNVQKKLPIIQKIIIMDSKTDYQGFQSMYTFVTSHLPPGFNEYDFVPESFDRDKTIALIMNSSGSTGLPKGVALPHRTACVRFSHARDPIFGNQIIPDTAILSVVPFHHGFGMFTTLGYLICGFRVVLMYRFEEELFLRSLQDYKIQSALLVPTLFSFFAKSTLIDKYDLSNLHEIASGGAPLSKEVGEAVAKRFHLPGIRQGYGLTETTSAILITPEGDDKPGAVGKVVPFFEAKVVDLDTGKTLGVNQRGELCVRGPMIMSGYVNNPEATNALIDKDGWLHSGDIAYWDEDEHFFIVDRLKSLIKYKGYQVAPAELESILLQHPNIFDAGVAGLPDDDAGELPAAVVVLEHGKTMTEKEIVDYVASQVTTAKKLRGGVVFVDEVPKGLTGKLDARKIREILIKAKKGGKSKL

Thermal shift (delta Tm), active:
O=C(O)c1ccc(-c2noc(-c3ccccc3F)n2)cc1 5.87 °C
NC(=O)c1cccc(-c2noc(-c3ccccc3F)n2)c1 2.84 °C
Nc1ncnc2c1ncn2[C@@H]1O[C@H](COP(=O)(O)OC(=O)c2cccc(-c3noc(-c4ccccc4F)n3)c2)[C@@H](O)[C@H]1O 28.3 °C

Source: PubChem BioAssay AID2229 (National Center for Advancing Translational Sciences (NCATS), 2010)
